# 4MU fluor = compound fluoresces in the 4-MU spectral region | compound autofluorescence, 340/450 nm, 4-MU equivalents; hits give high values | max dye-equivalent concentration, M | hit rate 11% among 59,000 | AID 589; in the data active means max dye-equivalent concentration above about 10 nM; inconclusive means mostly about 1.1 nM to 9.6 nM
#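 Compounds in 100 mM Tris, pH 8.0, sat 15 min at room temperature before fluorescence was read at 340 nm excitation/450 nm emission; a per-plate six-point 4-MU standard curve converted signals to dye-equivalent concentration at each compound concentration.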
# A350 fluor = compounds fluorescent in Alexa 350 spectral region. Compound autofluorescence, 340/450 nm, Alexa 350 dye-equivalents; hits give high values. hit rate 11% among 59,000. max dye-equivalent concentration, M; in the data active means max dye-equivalent concentration above about 10 nM; inconclusive means mostly about 1.1 nM to 9.6 nM
# HSD17B inh = inhibitors of human HSD17B10 dehydrogenase | recombinant HSD17B10, NADH fluorescence kinetic | Potency, µM (series often up to 57.1 µM), most hits filed as inhibitors | hit rate 7.6% among 75,000;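 further: the protocol describes HADH2 (HSD17B10) and not the HSD17B4 of the title; nearly all actives have a fitted effect of over 70% in size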
#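 Enzyme plus compound, 15 min room temperature; substrate mix added (NAD+ 1 mM, beta-hydroxybutyryl-CoA 90 uM final); plates read kinetically for NADH fluorescence. HADH2 was His-tagged, E. coli-derived, 20 nM.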
# HADH2 inhib = blocks human hydroxyacyl-CoA dehydrogenase type II; AID 886; hit rate 3.4% among 73,000; Q99714; Potency, µM (top dose mostly 57.1 µM), hits mostly inhibitors; recombinant HADH2, NADH fluorescence, beta-hydroxybutyryl-CoA; further: nearly all actives have a fitted effect of over 60% in size
# Target sequence (Q99714 whole entry, looked up, one chain of several): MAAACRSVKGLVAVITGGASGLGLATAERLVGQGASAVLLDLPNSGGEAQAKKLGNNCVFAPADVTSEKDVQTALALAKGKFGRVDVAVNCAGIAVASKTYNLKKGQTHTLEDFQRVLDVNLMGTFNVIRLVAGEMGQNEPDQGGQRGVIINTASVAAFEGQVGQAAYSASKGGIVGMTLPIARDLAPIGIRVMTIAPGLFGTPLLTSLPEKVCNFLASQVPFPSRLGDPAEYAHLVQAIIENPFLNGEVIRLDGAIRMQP
#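 Read-out: 360 nm excitation, 450 nm emission, kinetic over 4 min. Conditions: His-tagged human HADH2 20 nM, pH 9.0 Tris with Tween-20, 1 mM NAD+, 90 uM beta-hydroxybutyryl-CoA.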
# AID923 = qHTS Assay for Allosteric/Competitive Inhibitors of Caspase-1: Spectroscopic Profiling in AFC Spectral Region; AID 923, 2007; Potency, µM (highest dose often 57.5 µM), hits mostly activators; compound fluorescence, AFC spectral region (405/520 nm); hit rate 1.1% among 75,000
#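 Baseline compound fluorescence (AFC region, 405 nm ex/520 nm em) taken from the intercept of kinetic reads with 50 nM caspase-1 and 5 uM Ac-WEHD-AFC; normalized to an on-plate AFC standard curve; compounds titrated up to 57 uM.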
# A number is an active result; i = inactive; ? = inconclusive; nt = not tested or not shown; [ ] = remark or other dose. This is a sample that favours compounds with a hit; in the whole collection about 13% have one here. Unless noted, the call rests on the fitted dose curve; in most records, active means well fitted curve in the direction sought with a large enough effect; inconclusive means small, poorly fitted or top-dose-only effect, or another doubt; inactive means no such curve, though single readings can be large; an effect the other way counts as inactive or inconclusive.
SMILES,4MU fluor,A350 fluor,HSD17B inh,HADH2 inhib,AID923
CCc1ccc2c(c1)C(C)=CC(C)(C)N2,2.4e-08M,2.9e-08M,nt,nt,nt
COc1ccc2[nH]cc(CCNc3nc(-c4cccnc4)nc4ccccc34)c2c1,i,i,i,?,i
O=C(NCCn1ccc2ccccc21)C1CCCCC1,nt,nt,32µM,i,i
CCOC(=O)c1ccc2ncc(C(=O)OCC)c(NCCCN3CCOCC3)c2c1,nt,nt,?,i,i
C[C@H]1CN(CCO)CCN1c1ccccc1,?,?,i[11.4 µM],i[11.4 µM],i[11.5 µM]
CCOC(=O)c1cnc2c(C)cccc2c1NCc1ccco1,nt,nt,?,i,i
O=C(O)CNC(=O)c1ccc(CO)o1,nt,nt,i,i,i
O=C(CN1CCC2(CC1)OCCO2)c1ccc2cc[nH]c2c1,5.1e-08M,6.7e-08M,25µM,i,i
CC(C)N(Cc1nc(-c2ccccc2)no1)S(=O)(=O)c1ccccc1,nt,nt,i,i,i
O=C(NCc1ccc2c(c1)OCO2)c1cccc(C(=O)NCc2ccc3c(c2)OCO3)c1,nt,nt,i,i,i
CCOc1ccc2c(c1)N(C(=O)CN1C(=O)CCC1=O)C(C)(C)C=C2C,i,i,i,i,i
Cc1cccc(C)c1NC(=O)Nc1cccs1,i,i,25µM,?,i
COC(=O)CNC(=O)C1(C)C=CCN1C(=O)c1ccccc1 (centres undefined),nt,nt,i,i,i
CCCN(CCC)c1nc(C)cc(C(C#N)c2nc3ccccc3o2)n1 (centres undefined),2.6e-08M,3.4e-08M,i,i,i
CCOC(=O)c1sc(-c2ccccc2)cc1NC(=O)CSc1nnnn1C,1.3e-08M,1.1e-08M,?,?,i
CCOC(=O)c1cnc2ccccc2c1NCCO,?,1.1e-08M,i,i,i
CCc1ccccc1NC(=O)CSc1nc2c(c(-c3ccco3)c1C#N)CCCC2,3.3e-08M,3.8e-08M,i,i,i
CC(C)CCn1c(N2CCN(Cc3ccccc3)CC2)nc2c1c(=O)[nH]c(=O)n2C,1.2e-08M,2.5e-08M,i,i,i
CS(=O)(=O)Nc1cccc(-c2ccc3ncnc(Nc4ccccc4)c3c2)c1,i,i,i,i,i
O=S(=O)(c1ccccc1)N(Cc1nc(-c2ccccc2)no1)C1CCCCC1,2.9e-06M,3.4e-06M,i,?,i
O=C(/C=C/c1ccccc1)OC1CC(O)C2(O)C=CO[C@@H](OC3OC(CO)C(O)C(O)C3O)C12 (some centres undefined),nt,nt,i,nt,i
O=C(NCCN1CCCC1)c1ccc2c(=O)n(CCc3ccccc3)c(=O)[nH]c2c1,2.5e-08M,2.4e-08M,16µM,i,i
CO[C@H]1COC(=O)[C@H](C)COC(=O)[C@@H](Cc2ccccc2)NC(=O)C/C=C\[C@H]1C,nt,nt,i[11.4 µM],i[11.4 µM],i[11.5 µM]
CC1=CC(=O)C2=C(C)CCC3C(C)C(=O)OC3C12 (centres undefined),nt,nt,i,nt,i
O=c1c2c([nH]c3ccccc13)C(=C1CCCC1)CC2,nt,nt,32µM,?,i
SMILES,4MU fluor,A350 fluor,HSD17B inh,HADH2 inhib,AID923
CCOC(=O)c1ccc2ncc(C(=O)OCC)c(NCc3ccco3)c2c1,3.9e-08M,3.8e-08M,25µM,i,i
OCCCSCCO,i,i,i[11.4 µM],i[11.4 µM],i[11.5 µM]
CCOC(=O)c1ccccc1NC(=O)CSc1nc2ccccc2n1CC(=O)N1CCCC1,i,i,i,i,i
Cc1nc2c(OCc3ccccc3)cccn2c1CC#N,i,i,i,i,i
Nc1nc2ccccc2n1/N=C/c1ccc(-c2ccccc2)o1,i,1.1e-08M,i,i,i
CC1CCCN(c2nc3c(c(=O)[nH]c(=O)n3C)n2Cc2ccccc2Cl)C1 (centres undefined),nt,nt,20µM,i,i
COC(=O)c1[nH]c2cccc(OC)c2c1NC(=O)CN1CCOCC1,1.4e-08M,1.8e-08M,32µM,i,i
O=c1c2ccccc2sn1-c1cc(S(=O)(=O)N2CCOCC2)ccc1N1CCOCC1,i,i,2µM,?,i
COc1cc(C2Nc3ccccc3C(=O)N2c2ccccc2OC)ccc1O (centres undefined),4e-07M,3.5e-07M,25µM,?,i
COc1ccc2c(c1)OC1(O)COc3cc(OC)c(OC)cc3C1=C2 (centres undefined),nt,nt,25µM,nt,i
OC1C2COC(O2)[C@H](O)C1O (some centres undefined),nt,nt,i,nt,i
CC(=O)Nc1c(C(=O)O)oc2ccc(Cl)cc12,i,i,i,i,i
COc1cc(-c2ccc(N=Nc3ccc4c(S(=O)(=O)O)cc(S(=O)(=O)O)c(N)c4c3O)c(OC)c2)ccc1N=Nc1ccc2c(S(=O)(=O)O)cc(S(=O)(=O)O)c(N)c2c1O,?,?,2µM,10µM,i
CCN1CCN(C(=O)c2ccc3c(=O)n(CCC4=CCCCC4)c(=O)[nH]c3c2)CC1,?,?,?,i,i
COc1ccc2c(Cl)cc(NC(=S)Nc3ccccc3)nc2c1,i,i,i[11.4 µM],i[11.4 µM],i[11.5 µM]
CC(C)(C)NC(=O)CN(C(=O)C1(C)CC(=O)N=C2C=CC=CN21)C1CCCC1 (centres undefined),4.4e-07M,3.8e-07M,32µM,?,i
FC(F)(F)c1cc(-c2ccccc2)nc(N2CCCCC2)n1,4.7e-08M,3.7e-08M,25µM,i,i
COC(=O)c1[nH]c2cccc(Cl)c2c1NC(=O)CN1CCCCC1C (centres undefined),i,i,?,i,i
COC(=O)CSc1nc2c(c(-c3ccc(C)o3)c1C#N)CCCC2,3.4e-08M,2.8e-08M,?,?,i
CCCCCn1c(=O)[nH]c2cc(C(=O)O)ccc2c1=O,1.3e-08M,1.2e-08M,25µM,i,i
C#CCOC(=O)c1ccccc1C(=O)OCC#C,?,1.1e-08M,i,i,i
COC(=O)C1=C(C)N(Cc2ccccc2)C2=C3C(=O)CCCC3[C@@](O)(C(=O)OC)C(=O)N2C1c1ccccc1 (some centres undefined),nt,nt,i[11.4 µM],i[11.4 µM],i[11.5 µM]
c1nc(N2CCNCC2)c2sc3nc(N4CCOCC4)c4c(c3c2n1)CCC4,?,?,i,i,i
c1coc(-c2nc3c4c5c(sc4ncn3n2)CCCC5)c1,i,i,?,i,i
CCOC(=O)C1CCN(CC(=O)Nc2c(C(=O)OC)[nH]c3cccc(C)c23)CC1,i,?,?,i,i
SMILES,4MU fluor,A350 fluor,HSD17B inh,HADH2 inhib,AID923
CN1CCN(C(=O)N2c3ccccc3C=Cc3ccccc32)CC1,nt,nt,i,i,i
Cc1cnc(CNc2ncnc3ccc(-c4cccc(NS(C)(=O)=O)c4)cc23)cn1,i,i,i,i,i
COc1ccc(-c2cc(NCc3ccccn3)n3ncnc3n2)cc1,?,?,10µM,i,i
COc1ccc(C[C@@H]2C(=O)N[C@H](C)C(=O)N(C)[C@@H]3Cc4ccc(cc4)Oc4cc(ccc4O)C[C@H](C(=O)N[C@@H](C)C(=O)N[C@H](C)C(=O)N2C)N(C)C3=O)cc1,i,i,i[11.4 µM],i[11.4 µM],i[11.5 µM]
O=C(NCCN1CCCC1)c1ccc(-n2c(=O)c(=O)[nH]c3ccccc32)cc1,nt,nt,i,i,i
Cc1cc(=O)[nH]c2c1c(C)nn2-c1ccccc1,i,i,32µM,i,i
CCn1c2ccccc2c2nc3cc(S(=O)(=O)N4CCOCC4)ccc3nc21,i,i,16µM,0.063µM,i
